High-throughput results: PubChem, National Center for Advancing Translational Sciences (NCATS)
Compounds with a hit are over-represented: about 12% of the library has one in this group of screens.
JMJD2A Tudor inh – inhibitors of human JMJD2A Tudor domain. O75164. Potency, µM (series often up to 114 µM), usual class: inhibitors. actives 4.4% (n = 390,000). AlphaScreen JMJD2A-Tudor / H3K4me3 peptide binding. AID 504339; further: nearly all actives have a fitted effect of over 50% in size
BAZ2B block – inhibitors of human BAZ2B bromodomain; AlphaScreen BAZ2B-H3K14Ac peptide displacement; Potency, µM (series often up to 114 µM), actives largely listed as inhibitors; actives 4.4% (n = 360,000); AID 504333; further: nearly all actives have a fitted effect of over 60% in size
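AlphaScreen displacement of biotin-H3(5-23)K14Ac peptide (50 nM final) from BAZ2B (50 nM final) in PBS pH 7.4, 0.01% Tween-20; complex preformed 30 min RT, then compounds (top 110 uM) 30 min RT, beads 20 min dark.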
G9a inh – G9a (human) methyltransferase inhibition. G9a H3K9 monomethylation, AlphaScreen, 2 h. AID 504332. Potency, µM (doses to about 102 µM), usual class: inhibitors. actives 8.8% (n = 350,000); further: nearly all actives have a fitted effect of over 75% in size
Target sequence (Q96KQ7 913-1193 limits assumed): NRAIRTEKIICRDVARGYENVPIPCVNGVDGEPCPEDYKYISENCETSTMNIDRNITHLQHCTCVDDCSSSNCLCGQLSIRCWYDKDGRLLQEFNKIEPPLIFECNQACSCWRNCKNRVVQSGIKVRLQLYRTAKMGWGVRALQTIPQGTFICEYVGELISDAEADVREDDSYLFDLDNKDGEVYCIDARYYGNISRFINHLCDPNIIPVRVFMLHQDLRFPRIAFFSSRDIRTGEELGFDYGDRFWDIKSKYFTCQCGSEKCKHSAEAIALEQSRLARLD
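Compounds were preincubated with 20 nM G9a for 15 min, after which biotinylated H3K9 peptide (500 nM) and SAM (20 uM) started a 2 h room-temperature reaction. Monomethylated product was quantified by antibody-based AlphaScreen chemiluminescence.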
Sfp PPTase inh – Sfp phosphopantetheinyl transferase inhibition | Q9F4F7 | Biochemical Sfp PPTase activity, qHTS | Potency, µM, hits mostly inhibitors | actives 3.5% (n = 310,000) | AID 1490;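 further: the enzyme is Sfp with the accession as filed and its product quenches rhodamine fluorescence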
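Step 1, compound plus 15 nM Sfp-PPTase, 15 min, room temperature. Step 2, add rhodamine-CoA (5 uM) and BHQ-2-YbbR (12.5 uM). Step 3, read 525/598 nm fluorescence at 0 and 30 min.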
HP1b chromo inh – blocks HP1-beta chromodomain binding to methylated histone tails; P83916; AlphaScreen HP1-beta / biotin-H3K9me3 peptide binding; Potency, µM (series often up to 114 µM), usual class: inhibitors; actives 0.56% (n = 390,000); AID 540317; further: nearly all actives have a fitted effect of over 70% in size
Target sequence (P83916 whole entry, looked up): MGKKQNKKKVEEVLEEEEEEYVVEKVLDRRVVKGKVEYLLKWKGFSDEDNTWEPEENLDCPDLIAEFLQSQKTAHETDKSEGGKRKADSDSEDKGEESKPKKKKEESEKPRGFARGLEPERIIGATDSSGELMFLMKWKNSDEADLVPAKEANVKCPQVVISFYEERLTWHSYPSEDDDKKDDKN
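AlphaScreen: HP1-beta (50 nM) preformed 30 min with biotin-H3(1-18)K9me3 peptide (50 nM) in PBS pH 7.4, 0.01% Tween-20. Compound added for 30 min at RT, then streptavidin donor/nickel chelate acceptor beads (10 ug/mL) for 30 min.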
Of the large screens only hits and unclear results are named; the others gave an inactive call. The call rests on the fitted dose curve; in most records, active means well fitted curve in the direction sought with a large enough effect; inconclusive means small, poorly fitted or top-dose-only effect, or another doubt; inactive means no such curve, though single readings can be large; an effect the other way counts as inactive or inconclusive.

O=C1c2cc(CO)cc(O)c2C(=O)c2c(O[C@@H]3OC(CO)[C@@H](O)[C@@H](O)[C@@H]3O)cccc21 (stereo partly drawn)	none (no result: BAZ2B block, G9a inh, Sfp PPTase inh)
O=C(Nc1cccc(Br)c1)N1CCC(CN2CCCCCC2)CC1	none (no result: Sfp PPTase inh)
O=C(O)c1ccc(CSc2nc3ccccc3c(=O)n2-c2ccccc2)cc1	none
NCCCCCc1cn(CC(=O)NCCCCCCCCCCC(=O)N2CCNCC2)nn1	none (no result: Sfp PPTase inh)
COc1ccc(C(=O)NCC2CCCN2S(=O)(=O)c2cccs2)cc1 (stereo not drawn)	none (no result: Sfp PPTase inh)
COc1cccc(N2CCN(c3cnc4ccccc4n3)CC2)c1	Sfp PPTase inh 79µM
O=C1NC(=S)N/C1=C\c1cccc([N+](=O)[O-])c1	G9a inh 50.1µM, Sfp PPTase inh 56.2µM
CN(C)c1ccc(C=Nc2ccccc2C(N)=O)cc1	G9a inh 18µM (no result: BAZ2B block)
Cc1n[nH]c(=S)n1-c1ccc(Cl)cc1	JMJD2A Tudor inh 2.5µM, G9a inh inconclusive
COc1cc(/C=N/NC(=O)c2ccc3c(c2)OCO3)ccc1O	G9a inh inconclusive
COc1ccccc1NC(=O)c1cc(C)nc2ccccc12	none
Cn1ccnc1SCC(=O)c1ccc(OC(F)F)cc1	G9a inh inconclusive
COC(=O)c1ccc(N=NN2CCCCCC2)cc1	none
CCN1CCN(c2ccc(S(=O)(=O)N3CCCCC3)cc2NC(=O)c2ccc([N+](=O)[O-])o2)CC1	JMJD2A Tudor inh inconclusive, G9a inh 35µM, HP1b chromo inh inconclusive (no result: Sfp PPTase inh)
O=C(CSc1n[nH]c(=O)n1Cc1ccccc1)Nc1ccc(N2CCOCC2)cc1	G9a inh 56.2µM (no result: Sfp PPTase inh)
O=C(CSc1nnc2sc3ccccc3n12)c1ccco1	G9a inh 10µM
O=[N+]([O-])C1=CC=C2C(=NC3(CCCCC3)N2O)C1=NC1CCCCC1	JMJD2A Tudor inh inconclusive, BAZ2B block 3.2µM, HP1b chromo inh 13µM (no result: G9a inh)
Cc1cc(-c2nnco2)c(C)n1-c1ccc(F)cc1	JMJD2A Tudor inh inconclusive
Cc1nc(C)c(C(=O)NCc2ccccc2Cl)o1	JMJD2A Tudor inh inconclusive, G9a inh inconclusive, Sfp PPTase inh 89.1µM
COc1ccccc1NS(=O)(=O)c1ccc2oc(N)nc2c1	G9a inh 25.1µM, Sfp PPTase inh inconclusive
O=C(O)c1cn(C2CC2)c2cc(N3CCN(S(=O)(=O)c4ccc5c(c4)OCCO5)CC3)c(F)cc2c1=O	JMJD2A Tudor inh inconclusive, BAZ2B block 50µM
Cn1c(CCC(=O)Nc2ccc(S(C)(=O)=O)cc2)nc2cc(S(=O)(=O)N3CCOCC3)ccc21	none (no result: BAZ2B block, G9a inh, Sfp PPTase inh)
COc1cc2c(cc1OC)CN(C(=O)C1CCC(=O)N(CCCN3CCOCC3)C1)CC2 (stereo not drawn)	none (no result: G9a inh)
COc1cc(CNCCO)ccc1OC1CCCC1	none
Cc1ccc(C(=O)NC(=S)Nc2cccnc2Cl)cc1	G9a inh inconclusive, Sfp PPTase inh 56µM
O=C(/C=C/c1ccccc1)NNC(=O)c1cccc(Cl)c1	none
COc1cccc(C(c2sc3nc(C)nn3c2O)N2CCc3ccccc3C2)c1 (stereo not drawn)	JMJD2A Tudor inh 20µM, G9a inh 4µM, Sfp PPTase inh 32µM, HP1b chromo inh 50µM
Cc1ccc(C2c3c(-c4cc(C)ccc4O)n[nH]c3C(=O)N2Cc2ccco2)cc1 (stereo not drawn)	JMJD2A Tudor inh inconclusive, BAZ2B block 22.4µM, G9a inh 28.2µM (no result: Sfp PPTase inh)
COc1cc(SC)ccc1C(=O)OCC(=O)NC1CCCCC1	none
CC(C)C1Cc2c(sc(NC(=S)NC(=O)c3ccccc3)c2C#N)CO1 (stereo not drawn)	none
Cc1nn(-c2cccc(C(=O)O)c2)c(C)c1[N+](=O)[O-]	none
COc1ccc(NC(=S)NC(=O)c2cncc(Br)c2)c(OC)c1	JMJD2A Tudor inh inconclusive, G9a inh inconclusive
Cc1ccc(NC(=O)CN2CCN(Cc3ccccc3)CC2)cc1	none
Cc1ccc(-n2ncc(C(=O)NC3CC3)c2C2CCN(C(=O)OC(C)(C)C)CC2)cc1	none
O=C1c2cccnc2C(=O)N1Cc1ccc(S(=O)(=O)NCc2ccco2)s1	BAZ2B block 79.4µM
[O-][n+]1c2c(nn1-c1ccccc1)/C(=N/O)CCC2	none
O=C(N[C@@H](Cc1ccc(O)cc1)C(=O)O)c1ccc(C(F)(F)F)cc1	none
Cc1cc(=O)[nH]c(SCC(=O)Nc2ncc(S(=O)(=O)c3ccc([N+](=O)[O-])cc3)s2)n1	G9a inh 44.7µM, HP1b chromo inh inconclusive
CCOC(=O)Cc1nn2c(=O)cc(C)nc2s1	BAZ2B block 79µM
Cc1cc(N2CCN(c3ccccc3)CC2)nc2ccccc12	none
COc1ccc(OCCN2CCN(C3CC(=O)N(CCC(C)C)C3=O)CC2)cc1 (stereo not drawn)	none
O=C(Nc1nccs1)C1CCCN1S(=O)(=O)c1ccc(Cl)cc1 (stereo not drawn)	none (no result: BAZ2B block)
CC1CCN(S(=O)(=O)c2ccc3c(c2)N(CC(=O)NC(C)C)C(=O)CO3)CC1	none (no result: Sfp PPTase inh)
COc1ccccc1OCC(=O)N(Cc1ccc(Cl)cc1)CC1CCCO1 (stereo not drawn)	none (no result: Sfp PPTase inh)
N#Cc1ccc(NC(=O)CN2C(=O)NC(Cc3ccccc3)C2=O)cc1 (stereo not drawn)	none (no result: BAZ2B block)
COc1cc(OC)c(C2CC(=O)N3CN(c4ccc(C)cc4)CSC3=C2C#N)cc1OC (stereo not drawn)	JMJD2A Tudor inh 4.47µM, BAZ2B block inconclusive, Sfp PPTase inh 5.01µM, HP1b chromo inh inconclusive
O=C(NCCCN1CCOCC1)c1ccc2c(c1)N(Cc1ccccc1)CCS2	JMJD2A Tudor inh inconclusive, BAZ2B block inconclusive
Cc1ccc(S(=O)(=O)CCSC(=N)N)cc1	G9a inh inconclusive
CC1CCC/C(=C\Nc2ccc3c(c2)OCO3)C1=O (stereo not drawn)	JMJD2A Tudor inh 100µM, BAZ2B block inconclusive, G9a inh 8.9µM, Sfp PPTase inh inconclusive
Cc1ccccc1OCc1nc2ccccc2c(=O)n1/N=C/c1cccc([N+](=O)[O-])c1	none
Cc1ccc(S(=O)(=O)N/N=C/c2ccc(OCC(=O)NC(C)C)cc2)cc1	none (no result: BAZ2B block, G9a inh, Sfp PPTase inh)
O=C(O)c1[nH]c2ccc(Cl)cc2c1CC(=O)N1CCN(c2ccccc2)CC1	G9a inh 50µM
Cc1ccc(-c2nc3ccc(Br)cn3c2Nc2ccc3c(c2)OCO3)o1	none (no result: Sfp PPTase inh)
CCOC(=O)N1CC=C2C(C#N)=C(N)C(C#N)(C#N)[C@H](c3cccs3)C2C1 (stereo partly drawn)	none
CSc1ccccc1OCc1cc(C(=O)N2CCN(c3ncccn3)CC2)no1	JMJD2A Tudor inh inconclusive, G9a inh 56µM, Sfp PPTase inh inconclusive
O=C(O)C(Cc1ccccc1)n1c(=S)[nH]c2ccccc2c1=O (stereo not drawn)	JMJD2A Tudor inh 14µM, G9a inh inconclusive
Cc1ccc(S(=O)(=O)NCC(=O)OCC(=O)NC(=O)c2cccn2C)cc1	G9a inh inconclusive
O=C1N(Cc2cccnc2)C[C@@H]2C[C@@H](c3ccccc3C#Cc3ccccc3)N3CCC[C@@]123	G9a inh 50.1µM
Cc1sc(NC(=O)Cc2ccc3c(c2)OCO3)nc1-c1ccc2c(c1)CCN2C(=O)c1ccc(F)cc1	JMJD2A Tudor inh inconclusive, G9a inh 39.8µM
COc1cccc(CNC(=O)COC(=O)c2cccc(S(=O)(=O)N3CCCC3)c2)c1	none (no result: Sfp PPTase inh)
